Assay outcomes from PubChem BioAssay.
Only some compounds are listed: those with a hit (about 1.2% of all), similar ones and a draw of the others.
Efflux pump inh – inhibitors of Candida efflux pumps in yeast, primary screen, S. cerevisiae, Nile Red, multiplex; S. cerevisiae Candida pump triplex; hit rate 0.44% among 330,000; inhibition, % at 10 µM;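 active = plate passing quality check with inhibition over a set limit, or well fluorescence over plate mean plus 4 SD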;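 note: Nile Red retained in pooled yeast measured as flow cytometry median fluorescence; 0% = buffer negative control and 100% = Enniatin B positive control; higher means more Nile Red kept so more efflux inhibition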
SRC1 inh – SRC1 coactivator transcriptional activity inhibitors, primary screen, cell-based, luminescence. Nuclear receptor coactivator 1 (Homo sapiens), Q15788. inhibition, % at 3.6 µM. hit rate 0.12% among 360,000. HEK293 GAL4-SRC1 luciferase reporter;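 active = inhibition above the campaign mean plus 3 SD, with each screening campaign given its own cutoff, cut at about 60% in these data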;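 note: 0% = DMSO treated cells and 100% = gossypol at 36 µM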
NR5A2 inv ag – LRH-1 (NR5A2) inverse agonists, primary screen, cell-based, luminescence, HEK293T, StAR-luciferase reporter; hit rate 0.13% among 360,000; inhibition, % at 3.6 µM; Nuclear receptor subfamily 5 group A member 2 (Homo sapiens), O00482; AID 602396, 2012; LRH-1 transfected, 24 h;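 active = inhibition above the mean inhibition of all tested compounds plus 3 SD, cut at about 73% in these data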;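 note: 0% = DMSO wells and 100% = reporter-only cells lacking LRH-1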
Target sequence (O00482 whole entry, looked up): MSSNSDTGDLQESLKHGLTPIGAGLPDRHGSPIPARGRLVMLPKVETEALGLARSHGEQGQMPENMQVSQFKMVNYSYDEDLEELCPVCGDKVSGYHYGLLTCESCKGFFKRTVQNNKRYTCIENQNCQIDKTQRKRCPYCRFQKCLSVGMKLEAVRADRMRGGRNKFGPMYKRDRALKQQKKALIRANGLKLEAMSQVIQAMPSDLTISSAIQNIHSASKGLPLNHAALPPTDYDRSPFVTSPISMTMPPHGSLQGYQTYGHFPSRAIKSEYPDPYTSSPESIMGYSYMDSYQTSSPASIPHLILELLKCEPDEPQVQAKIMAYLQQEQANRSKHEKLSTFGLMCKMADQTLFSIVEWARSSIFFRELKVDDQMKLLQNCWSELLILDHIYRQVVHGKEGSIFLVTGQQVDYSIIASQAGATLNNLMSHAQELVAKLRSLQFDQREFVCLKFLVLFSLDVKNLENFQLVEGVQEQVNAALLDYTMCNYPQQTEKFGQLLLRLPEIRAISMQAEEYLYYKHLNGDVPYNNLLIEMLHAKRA
NR2F2 inh – NR2F2 transcriptional activity inhibitors, primary screen, cell-based, luciferase reporter, HEK293T, luminescence | COUP transcription factor 2 (Homo sapiens), P24468 | HEK293T NGFI-A luciferase reporter | inhibition, % at 8.6 µM | hit rate 0.7% among 370,000 | AID 686940, 2013;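 active = inhibition above a per-plate cutoff, mean inhibition of test wells between control levels plus 3 SD, cut at about 38% in these data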;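 note: cells cotransfected with COUP-TFII expression vector driving the NGFI-A reporter; 0% = median of COUP-TF2 test wells and 100% = reporter-only cells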
NCOA2 inhibitor – inhibition of GAL4-SRC2 driven luciferase reporter, primary screen, SRC2 inhibitor project, cell-based, luminescence; Nuclear receptor coactivator 2 (Homo sapiens), Q15596; HEK293 GAL4-SRC2 luciferase reporter; inhibition, % at 9 µM; hit rate 0.17% among 370,000; AID 651957, 2012;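 active = inhibition above the mean inhibition of all tested compounds plus 3 SD, set per campaign, cut at about 52% in these data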;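 note: 0% = DMSO treated cells and 100% = cells given Gossypol at 36 µM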
NCOA3 inh – SRC3 coactivator transcriptional activity inhibitors, primary screen, cell-based, luminescence; Nuclear receptor coactivator 3 (Homo sapiens), Q9Y6Q9; AID 588352, 2011; inhibition, % at 3.6 µM; HEK293 GAL4-SRC3 luciferase reporter; hit rate 0.17% among 360,000;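 active = inhibition above a per-campaign cutoff, the mean of all compounds plus 3 SD, cut at about 60% in these data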;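 note: 0% = DMSO-treated cells and 100% = gossypol-treated cells at 36 µM; higher means less SRC3-driven luciferase light from the GAL4 reporter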
* hit, by the source's call; x = no result given.

SMILES	Efflux pump inh	SRC1 inh	NR5A2 inv ag	NR2F2 inh	NCOA2 inhibitor	NCOA3 inh
COc1cccc(/C=C/C(=O)NNC(=O)c2ccncc2)c1	0.0	23.8	4.6	5.2	-2.8	8.8
O=C(O)COc1ccc(-c2nccc(-c3ccccn3)n2)cc1	0.0	9.9	10.4	41.2*	67.1*	9.8
Cc1ccc2ccc3ccc(C)nc3c2n1	0.2	52.9	88.9*	21.0	3.5	56.4
COc1ccc(-c2cc(=O)c3cc(OC)ccc3[nH]2)cc1	0.0	-117.1	-147.4	x	x	-109.3
O=[N+]([O-])c1ccc(Oc2ccc(C(F)(F)F)cn2)cc1	-0.1	4.4	6.3	-19.1	2.3	-1.9
O=C(O)CCSCC(=O)c1ccc2c(c1)OCCO2	0.2	11.4	7.9	33.6	55.9*	21.8
CCCN(CC)c1ncnc2[nH]ncc12	x	65.0*	41.2	14.1	54.8*	65.0*
CCN(CC)c1ccc(/C=N/n2nnnc2N)c(O)c1	0.0	-2.2	-10.4	10.3	-17.6	-25.8
C[n+]1ccc(/C=C/c2ccc(Br)cc2)cc1	0.2	-1.8	-6.4	-11.6	-11.7	-4.2
OCC1OC(n2cnc3c(NCc4ccccc4O)ncnc32)C(O)C1O (centres undefined)	x	35.3	89.7*	-21.3	-60.4	61.7*
CN(C)c1ccc(C=c2c3ccccc3n3c2c2ccccc2[n+]3C)cc1	x	12.9	73.0*	51.2*	0.6	34.2
O=C(Nc1cccnc1)c1ccc(Cl)c(S(=O)(=O)N2CCc3ccccc32)c1	0.1	5.5	-12.3	14.6	-2.5	10.1
C[n+]1c(-c2ccccc2)cc2c(=Cc3ccc([N+](=O)[O-])cc3)c3ccccc3n21	x	0.2	-1.0	-7.4	-10.2	4.7
O=C(NCCc1ccccc1)c1c(O)c2cccc3c2n(c1=O)CC3	0.1	-1.8	0.1	7.0	-15.9	11.4
CC(=C/c1ccccc1)/C=N/n1c(-c2ccncc2)n[nH]c1=S	-0.2	62.8*	10.9	26.6	35.9	58.0
CC(NC(=O)Nc1nnc(C(F)(F)F)s1)(C(F)(F)F)C(F)(F)F	-0.3	59.0	89.6*	45.0*	21.9	83.5*
CCC1=C(OC(=O)N(CC)CC)N2C(=O)OC(=NCC3CC3)[C@]2(Cc2ccccc2)[C@H]2C1=CC[C@H]1C(=O)N(C)C(=O)[C@H]12	0.0	-13.9	16.4	18.7	12.4	2.1
Cn1c(-c2ccccc2)cc2ccccc21	-0.1	-48.8	3.8	-11.6	11.3	-42.0
CCOC(=O)C1=C(COc2ccc(C)cc2)NC(=O)NC1c1cc(C)ccc1C (centres undefined)	0.8	-0.9	-33.9	2.9	3.3	11.9
O=C(CCN1C(=O)/C(=C/c2ccccc2Cl)SC1=S)NCCc1ccc(O)cc1	0.1	-15.7	9.9	1.6	-16.5	3.1
NC(=O)c1cnn(Cc2ccc(Cl)cc2)c1N	0.2	-15.5	-8.7	1.4	-13.9	11.1
N#Cc1c([N+](=O)[O-])cc([N+](=O)[O-])cc1S(=O)(=O)Cc1ccccc1	0.0	-8.5	31.6	6.0	61.0*	-23.2
Cc1cc(O)c2c(c1O)C(=O)[C@]13C(=C2O)C(=O)[C@@H]2[C@@H](O)[C@H]1[C@@H]1[C@H](O)[C@H]3C(=O)C3=C(O)c4c(O)cc(C)c(O)c4C(=O)[C@]312	0.1	71.7*	96.2*	x	x	74.7*
CC(=O)Nc1cccc(-c2cnc(N)c(C(=O)c3cccnc3)n2)c1	0.1	78.6*	74.8*	x	x	78.3*
COc1cccc(N(C(=O)CCl)C(C(=O)NCCc2ccccc2)c2cccs2)c1 (centres undefined)	0.2	27.9	25.6	7.3	61.4*	68.1*
SMILES	Efflux pump inh	SRC1 inh	NR5A2 inv ag	NR2F2 inh	NCOA2 inhibitor	NCOA3 inh
S=C(c1ccc(-c2ccccc2)cc1)N1CCOCC1	0.1	34.6	6.1	34.3	52.5*	34.5
CCCC(=O)Nc1cccc(NC(=O)c2ccccc2Br)c1	0.0	0.1	0.4	0.0	52.2*	11.8
Cc1ccc(OCCC(=O)Nc2ccc(C)c(S(=O)(=O)N3CCOCC3)c2)cc1	-0.4	-1.6	-17.3	-0.2	-0.5	23.0
COc1ccc(CCNC(=O)c2nnn(-c3ccccc3OC)c2N)cc1OC	-0.2	-70.8	15.3	-11.3	11.8	10.8
COc1ccc(CCNC(=O)c2nnn(-c3ccc4c(c3)OCCO4)c2N)cc1OC	0.0	57.8	48.4	93.3*	55.2*	57.9
COCCNC(=S)N1CCc2cc(OC)c(OC)cc2C1COc1ccc(F)cc1 (centres undefined)	-0.2	12.9	-1.0	2.1	-17.3	12.6
CCCOC(c1ccccc1)(c1ccc(C(F)(F)F)cc1)C(Oc1nc(C)cc(C)n1)C(=O)O (centres undefined)	0.2	61.0*	81.1*	31.8	-37.7	71.0*
NNC(=O)COc1ccc(-c2nccc(-c3ccc(F)cc3)n2)cc1	0.1	-32.5	13.4	15.5	53.2*	-3.3
CC(=NNC(=S)N1CC2CCC(CC2)C1)c1cnccn1	x	76.6*	7.7	-0.9	-28.5	77.8*
CCC1=C(OC(=O)N(CC)CC)N2C(=O)OC(=NCC3CC3)[C@]2(Cc2ccccc2)[C@H]2C1=CC[C@H]1C(=O)N(c3ccccc3)C(=O)[C@H]12	3.8*	4.2	2.0	10.1	11.7	-10.3
O=c1[nH]c(=O)n(C2CCCO2)cc1F (centres undefined)	0.3	4.5	-7.8	-5.6	1.4	-10.7
COc1cc(/C=C/C(=O)OCC(=O)Nc2c(C)n(C)n(-c3ccccc3)c2=O)cc(OC)c1OC	-0.2	8.0	9.5	6.6	8.4	-7.8
NC(=O)C1CCN(C(=O)CN2CCN(c3cccc(C(F)(F)F)c3)CC2)CC1	0.0	6.7	14.0	-6.7	-1.5	-0.4
Cc1cc(N2CCN(S(=O)(=O)c3ccc(Cl)c(Cl)c3)CC2)c2ccccc2n1	-0.2	18.2	2.9	19.0	18.6	10.3
COc1ccccc1CNC(=O)Cn1nnnc1CN(C)C(C)C	-0.1	25.0	16.5	1.6	-3.9	-1.3
CC(Sc1c[nH]c2ccccc12)C(=O)O (centres undefined)	0.0	-9.4	-5.4	-1.2	12.1	20.3
